In PubChem BioAssay (NCI):
Where “and” joins values, the source holds several entries; their conditions need not be identical. Identical values can stand only once. About 83,000 compounds went through this panel and 20% of them were active in at least one assay; those are over-represented in the sample as a whole.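 Testing used 96-well plates and a 48-hour single-concentration exposure. Example: -40 means 40% of the starting cells died.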 Calls of active or inactive are those of the source. The calls were made as follows: active = growth percent below 10; inactive = the rest.

tested on: MDA-MB-468 breast; test: NCI-60 one-dose screen, 48 h (100 = growth as untreated, 0 = no growth, -100 = all killed); details: 10 µM unless noted

Structure (SMILES) | growth
O=C1c2ccc3c4c(ccc(c24)C(=O)N1CCCNCc1ccccc1Cl)C(=O)N(CCCNCc1ccccc1Cl)C3=O | -89% (active)
COc1ccc(OC)c(/C=C2\COc3ccc(O)c(O)c3C2=O)c1 | 16.6% (inactive)
Nc1c(C(=O)Nc2c(Cl)cccc2Cl)sc2nc3c(cc12)C(=O)CCC3 | -3.83% (active)
CCN1C(=O)N(CC)C2SC(N/N=C/c3ccc(F)cc3)=NC21 (stereo not given) | 36.8% (inactive)
COC(=O)c1c(C)nc(C)c2c1C(=O)C(Br)=C(NCCCCO)C2=O | 29.5% (inactive)
COc1cc(-c2cc(C(=O)N3CCN(C(=O)c4ccccc4NCc4cccs4)CC3)nc3cc(-c4ccccc4)nn23)cc(OC)c1OC | 64.6% (inactive)
Cc1c(Cl)cccc1NC(=O)c1sc2nc3c(cc2c1N)CN(Cc1ccccc1)CC3 | 29.1% (inactive)
NS(=O)(=O)c1ccc(-n2cc(CN3CCCCC3)nn2)cc1 | 101% (inactive)
CCN(CC)c1ccc(/C=N/NC(=O)c2ccc(S(C)(=O)=O)cc2)c(O)c1 | 1.2% (active)
COc1ccc(C(c2cc(OC)c(OC)c(OC)c2)N2CCN(c3ccccc3)CC2)cc1 (stereo not given) | 77.2% (inactive)
Cc1[nH]c(-c2ccc3cc[nH]c3c2)c2c1C(=O)CCCC2 | 15.8% (inactive)
COc1cc2nc3cc([N+](=O)[O-])ccc3c(NCCCNCCO)c2cc1OC | -49.4% (active)
O=C1c2ccc3c4ccc5c6c(ccc(c7ccc(c2c37)C(=O)N1CCC[P+](c1ccccc1)(c1ccccc1)c1ccccc1)c64)C(=O)N(CCC[P+](c1ccccc1)(c1ccccc1)c1ccccc1)C5=O | -2.38% (active)
CNC(=O)c1cc(-n2ccc3cc(NC(=O)c4ccc(N5CCOCC5)c(C(F)(F)F)c4)ccc32)ccn1 | 71.6% (inactive)
C#C[C@@]1(O)[C@@H](CO)O[C@@H](n2cc(I)c3c(N)ncnc32)[C@@H]1O | -37.7% (active)
COc1ccccc1N1C(=N)S/C(=C\c2ccc(OCc3ccccc3F)cc2)C1=O | 5.85% (active)
O=C1CSC(c2ccccc2O)N1c1nnc(Cn2cnnc2)o1 (stereo not given) | 96.2% (inactive)
O=C1c2ccccc2C(=O)c2c1oc1oc3c(c(=O)c21)c(=O)n(-c1ccccc1)c1ccccc31 | -27.3% (active)
Cc1cc(=O)oc2cc(OC(=O)N3CCN(C)CC3)ccc12 | 107% (inactive)
CCCCc1n(Cc2ccc3ccccc3c2)cc[n+]1Cc1ccc2ccccc2c1 | -55.2% (active)

Structure (SMILES) | growth
CC(=O)N[C@H](C(=O)N[C@@H](CCCNC(=N)N)C(=O)N[C@@H](CCCCN)C(=O)N[C@@H](CCCNC(=N)N)C(=O)NC(C(=O)N[C@@H](CC(C)C)C(=O)N[C@@H](CCCNC(=N)N)C(=O)N[C@@]1(C)CCC/C=C\CCC[C@@](C)(C(=O)N[C@@H](CCCNC(=N)N)C(=O)N[C@@H](CCC(=O)O)C(=O)N[C@@H](CC(C)C)C(=O)N[C@H](C(=O)N[C@@H](CCC(=O)O)C(N)=O)C(C)C)NC(=O)[C@H](CCC(N)=O)NC(=O)[C@H](CC(C)C)NC(=O)[C@H](CC(C)C)NC1=O)[C@@H](C)O)C(C)C (stereo not given in full) | 31.9% (inactive)
O=C(Nc1ccccc1Cl)c1cnc2ccc(C3CCNCC3)cn12 | 63.3% (inactive)
COC(=O)C1=C(C(=O)ON)[C@@H]2C=C[C@@]1([C@@H](Cc1ccccc1)Nc1ccccc1)O2 | -38.8% (active)
CN(C)CCCN(CCC1CCCCC1)CCC1CCCCC1 | -35.4% (active)
O=C(NNc1nc2cc(F)cc(F)c2n2cccc12)c1ncccn1 | 3.64% (active)
C1=NCCc2ccccc21 | 109% (inactive)
O=C(NCCCO)c1cc(Cl)ccc1O | -12.2% (active)
COc1cc(C(=O)c2ccc3c(c2)OCO3)cc(OC)c1OC | 9.88% (active) and -4.92% (active)
CC(=O)Oc1cc(OC(C)=O)c2ccccc2c1OC(C)=O | 72.7% (inactive)
CC(C)CCC[C@@H](C)[C@H]1CCC2C3=CCn4c(=O)ccc(=O)n4C3CC[C@@]21C (stereo not given in full) | -49% (active)
COc1cc(/C=C/c2cc(/C=C/c3ccc(O)c(OC)c3)n(C(=O)c3ccccc3Br)n2)ccc1O | 2.97% (active)
CC(C)(C)CC(C)(C)c1ccc(OCCOCC[N+](C)(C)Cc2ccccc2)cc1 | -81.8% (active)
N#Cc1c(NC(=O)c2cccc(C(F)(F)F)c2F)sc2c1CCC(=O)C2 | -32% (active)
Nc1c(C(=O)O)[nH]c(=O)[nH]c1=O | 103% (inactive)
C/C(=C\CCc1ccsc1)CC/C=C(\C)CCCN1CCN(CCO)CC1 | 7.83% (active)
CC(C)(C)c1ccc(S(=O)(=O)Oc2ccc3c4c(c(=O)oc3c2)CCCCC4)cc1 | 23.9% (inactive)
O[C@@H]1Cc2ccc3ccccc3c2N[C@H](c2ccoc2)C1 | 79.4% (inactive)
COc1ccc2c(c1)C(C)Cc1c(ncnc1-n1c(C)nc3ccccc31)N2C (stereo not given) | 26.2% (inactive)
c1cncc(-c2nc3ccccc3[nH]2)c1 | 102% (inactive)
COc1cc2c3cc1Oc1c(OC)c(OC)cc4c1C(Cc1ccc(O)c(c1)Oc1ccc(cc1)CC3N(C)CC2)N(C)CC4 (stereo not given) | -72.3% (active)
